Screening data (PubChem BioAssay)
Only some compounds are listed: those with a hit (about 22% of all), similar ones and a draw of the others.
Pf growth 96h – Primary qHTS for delayed death inhibitors of the malarial parasite plastid, 96 hour incubation. AID 504834, 2011. hit rate 6.9% among 320,000. Potency, µM (top dose mostly 28.7 µM), for the others: at the top dose activity change, negative = inhibition, usual class: inhibitors. P. falciparum luciferase reporter growth, 96 h; note: potency is the fitted concentration of half-maximal effect; % is set by controls: 0 for no effect and ±100 for the full control effect
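Erythrocytes infected with luciferase-expressing P. falciparum were dispensed at 2% hematocrit and 0.05% parasitemia (final), then incubated with compounds 96 hours at 37 C in 5% CO2. Luminescence after detection reagent addition reported growth.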
Cycloheximide cs – Cycloheximide Counterscreen for Small Molecule Inhibitors of Shiga Toxin. hit rate 12% among 300,000. cell reporter, cycloheximide protein synthesis inhibition counterscreen. AID 2314, 2010. max response, %; in the data active = max response mostly above about 13%, no sharp cut-off; inactive = mostly below about 14%; note: read at 38.3 µM for the half of the compounds with a filed dose; 0% is about no effect
Pf growth 48h – Primary qHTS for delayed death inhibitors of the malarial parasite plastid, 48 hour incubation; Potency, µM (top dose mostly 28.7 µM), for inactives: at the top dose activity change, negative = inhibition, usual class: inhibitors; hit rate 5.9% among 310,000; AID 504832, 2011; P. falciparum luciferase growth in erythrocytes, 48 h; note: potency is the fitted concentration of half-maximal effect; % is set by controls: 0 for no effect and ±100 for the full control effect
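In quantitative HTS format, infected erythrocytes bearing luciferase-reporter parasites were treated for a single generation at 37 C. Luminescence after adding detection reagent served as the growth measure.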
LmPK inh – qHTS Assay for Inhibitors of Leishmania Mexicana Pyruvate Kinase (LmPK); Potency, µM (doses to about 57.5 µM), for the others: at the top dose activity change, negative = inhibition, actives largely listed as inhibitors; Q27686; AID 1721, 2009; hit rate 0.37% among 290,000; purified LmPK, Kinase-Glo ATP luminescence, 1 h; note: potency is the fitted concentration of half-maximal effect; % is set by controls: 0 for no effect and ±100 for the full control effect
Target sequence (Q27686 whole entry, looked up): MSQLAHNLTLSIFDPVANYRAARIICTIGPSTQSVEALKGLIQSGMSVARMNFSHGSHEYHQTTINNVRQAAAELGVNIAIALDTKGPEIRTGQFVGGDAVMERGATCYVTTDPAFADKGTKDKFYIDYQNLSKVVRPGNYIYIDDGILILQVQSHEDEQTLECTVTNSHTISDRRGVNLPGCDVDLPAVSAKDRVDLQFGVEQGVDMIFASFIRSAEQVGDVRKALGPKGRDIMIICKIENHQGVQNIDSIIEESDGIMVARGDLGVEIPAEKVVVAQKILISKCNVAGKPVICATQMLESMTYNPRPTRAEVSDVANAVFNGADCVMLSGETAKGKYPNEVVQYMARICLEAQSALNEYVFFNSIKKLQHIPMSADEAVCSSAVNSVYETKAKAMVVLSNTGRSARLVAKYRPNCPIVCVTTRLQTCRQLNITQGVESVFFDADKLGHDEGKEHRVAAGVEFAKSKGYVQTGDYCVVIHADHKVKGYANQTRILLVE
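Pyruvate kinase activity monitored as ATP production (luciferase luminescence). Conditions: 0.1 nM enzyme, 0.5 mM PEP, 0.1 mM ADP, 1 h, RT; normalized against uninhibited and no-enzyme wells.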
Shiga inhibitor – A qHTS for Small Molecule Inhibitors of Shiga Toxin; inhibition, % at 38.7 µM; hit rate 9.2% among 290,000; Vero cells, Shiga toxin protein synthesis inhibition reporter; in the data active = inhibition mostly above about 28%, no sharp cut-off; inactive = mostly below about 43%; note: 0% is about no effect
The depositor's hits bear a star; i = inactive; ? = inconclusive; · = no result shown; + = active, no number; ! = not active in a repeat; [ ] = another dose, or the depositor's remark. Unless noted, calls come from the whole dose curve; as a rule, active = well fitted inhibition curve with a large enough effect; inconclusive = small, poorly fitted or top-dose-only effect, or another doubt; inactive = no such curve, though single readings can be large or run the other way.

SMILES	Pf growth 96h	Cycloheximide cs	Pf growth 48h	LmPK inh	Shiga inhibitor
COc1cccc(N2C(=O)N(c3ccccc3)C3CS(=O)(=O)CC32)c1 (centres undefined)	48.4%	-2.5	-3.0%	0.1%	-24.4
O=[N+]([O-])c1ccc(COc2ccc(CNc3ccccc3)cc2)cc1	93.5%	36.1*	15.9%	-5.0%	34.1
CN1CCC(OC(=O)c2ccc(Cl)cc2Cl)CC1	7.38µM*	12.3	9.2%	7.2%	6.5
COc1ccc(NC(=O)Nc2cccs2)cc1Cl	-17.1%	39.3*	47.2%	-1.1%	+
O=C(O)c1ccc(OCc2ccc(C(=O)O)o2)cc1	104.4%	14.8*	11.6%	-6.5%	31.5
Cc1ccc(NC(=O)Nc2nnc(Cc3ccc([N+](=O)[O-])cc3)s2)cc1C	?	18.4*	?	2.1%	30.7
CCCC(=O)Nc1cc(C)cn(Cc2c(F)cccc2Cl)c1=O	?	0.2	-4.2%	-5.7%	-1.0
CC(=O)Nc1ccccc1-c1nc2cc(C#N)c(C#N)cc2[nH]c1=O	106.1%	7.3	·	-0.7%	0.7
Cc1nnc(SCc2nnc(-c3cccs3)o2)n1Cc1ccccc1	?	3.7	i	-7.4%	-22.1
CC(C)(C)c1ccc(-c2noc(CNC(=O)c3ccco3)n2)cc1	2.0%	31.7*	?	-0.2%	37.3
CCCN1CCN(C(=O)C2CCN(S(=O)(=O)c3c(C)noc3/C=C/c3ccc(C)cc3)CC2)CC1	?	-8.8	?	-1.5%	-6.2
CSCC[C@H](NC(=O)Cc1c(C)c2c(cc(C)c3c(C)coc32)oc1=O)C(=O)O	-6.1%	-1.5	-16.8%[0.00184 µM]	-0.6%	2.7
O=C(Nc1nnc(-c2cccnc2)o1)c1ccccc1Cl	44.0%	9.2	8.5%	-4.8%[11.5 µM]	18.1
c1ncc(CCCC2CCNCC2)[nH]1	·	-5.4	·	·	2.1
COc1cc2sc(C)nc2c2ccccc12	?	1.1	17.7%	0.0%	-2.2
CCOC(=O)Cc1csc(-n2sc3ccccc3c2=O)n1	·	38.1*	·	27.2%	32.7
CC1=C2CC3C(CC=C4C[C@@H](O)CC[C@@]43C)[C@@H]2CC[C@]12O[C@@H]1C[C@H](C)CN[C@H]1[C@H]2C (some centres undefined)	·	11.8	·	·	-7.0
O=C1CC[C@@H](C(=O)O)N1	13.5µM*!	·	?	·	·
CC(=O)Nc1sc2c(c1C#N)CCC(C)C2 (centres undefined)	8.1%	17.4	3.2%	-0.2%	37.8*
CCOC(=O)Nc1cc(C(=O)OC)cc(C(=O)OC)c1	?	-4.1	-2.6%	5.2%	-6.4
O=C(NCCc1ccc(Cl)cc1)c1ccc2c(c1)OCO2	110.3%	43.0*	134.9%	-3.2%	83.4*
CCc1nc(-c2ccc(-c3ccc(OC)cc3)nc2OC)no1	-1.5%[5.75 µM]	39.9*	76.2%	5.0%	+
CC(=O)c1ccc(NC(=O)NC2CCCCCCC2)cc1	?	38.6*	35.2%	1.0%	94.8*
Nc1nc(-c2cc(O)ccc2[N+](=O)[O-])cc(-c2ccccc2)c1[N+](=O)[O-]	1.7%	-3.4	8.1%	-10.4%	-10.2
CN(CCc1ccccn1)C(=O)CC1C(=O)NCCN1Cc1ccc(-c2ccccc2)cc1 (centres undefined)	11.7µM*	1.1	?	5.0%	11.3
SMILES	Pf growth 96h	Cycloheximide cs	Pf growth 48h	LmPK inh	Shiga inhibitor
CC1Cc2ccccc2N1S(=O)(=O)c1ccc2c(c1)n(C)c(=O)c(=O)n2C (centres undefined)	?	-2.6	9.28µM*	3.4%	-9.2
CCCCC1CCC(C(=O)Nc2ccccc2N2CCOCC2)CC1 (centres undefined)	?	·	14.7µM*	·	·
CC(C)(C)C1CCC(C(=O)Nc2ccc(N3CCOCC3)cc2N2CCOCC2)CC1 (centres undefined)	?	·	10.4µM*	·	·
CCCn1c(N2CCC(Cc3ccccc3)CC2)nc2c1c(=O)[nH]c(=O)n2C	-16.6%	-5.5	?	0.3%	-27.0
O=C(NCc1ccccc1)C(c1ccncc1)N(C(=O)c1ccccn1)c1ccccc1 (centres undefined)	56.6%	24.9*	16.6%	-8.7%	60.0*
COc1ccccc1NC(=O)C1CCCN1S(=O)(=O)c1cccc2nsnc12 (centres undefined)	?	-2.6	-0.8%	-1.5%	-3.5
COc1ccc(N(C(C)=O)S(=O)(=O)c2cccc3cccnc23)cc1	-4.2%	-2.1	-20.2%	2.4%	0.6
CC(NC(=O)c1cc2c(s1)CS(=O)(=O)C2)c1ccccc1 (centres undefined)	51.7%	-10.2	11.1%	-12.0%	-5.1
COc1ccc(C2CC2/C(=N/OC(=O)c2cccs2)c2ccccc2)cc1 (centres undefined)	·	28.8*	-27.6%	2.1%	44.8
COc1ccccc1-c1cc(C(F)(F)F)nc(S(=O)(=O)CCCC(=O)Nc2cc(C)on2)n1	1.85µM*	-3.7	-9.0%	0.9%	-7.0
CNCCCC12CCC(c3ccccc31)c1ccccc12	?	-5.3	11.7µM*	2.3%	-12.3
C/C(CC(=O)NCc1ccco1)=N\NC(=O)c1ccc([N+](=O)[O-])cc1Cl	4.4%	10.0	-1.4%	-3.9%	34.2
COc1ccc(S(=O)(=O)N2CCC(c3cc(-c4cccc5ccccc45)n[nH]3)CC2)cc1	?	-2.0	?	3.6%	-8.0
O=C(Nc1cc(Br)ccc1O)c1cc(-c2cccs2)on1	75.5%	21.6*	?	-1.8%	78.5*
O=C(COC(=O)c1cc2ccccc2o1)NCc1ccco1	-18.0%	·	-16.7%	·	·
